# Results as given in PubChem BioAssay.
# A number with no mark means an inactive call. The source made the active and inactive calls.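 How the source made its calls, unless noted: active means differentiation response of at least 50%, scaled between solvent and reference control, from cells with both markers; inactive means the rest.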
# Target: ATP-binding cassette sub-family B member 6 (Homo sapiens) (UniProt Q9NP58)
# Assay: blockers of ABCB6-driven porphyrin uptake – K562-ABCB6 cells, flow cytometry, validation set, pilot screen (AID 588550;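 active means inhibition above the screen-wide mean plus 3 SD, about 51%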;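 further: 0% = DMSO wells and 100% = benzethonium chloride 70 µM positive control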)
# Conditions: K562-ABCB6 porphyrin accumulation, 1 h, at 10 µM, hits give high values
# Chain of ATP-binding cassette sub-family B member 6 (Homo sapiens) (Q9NP58 whole entry, looked up): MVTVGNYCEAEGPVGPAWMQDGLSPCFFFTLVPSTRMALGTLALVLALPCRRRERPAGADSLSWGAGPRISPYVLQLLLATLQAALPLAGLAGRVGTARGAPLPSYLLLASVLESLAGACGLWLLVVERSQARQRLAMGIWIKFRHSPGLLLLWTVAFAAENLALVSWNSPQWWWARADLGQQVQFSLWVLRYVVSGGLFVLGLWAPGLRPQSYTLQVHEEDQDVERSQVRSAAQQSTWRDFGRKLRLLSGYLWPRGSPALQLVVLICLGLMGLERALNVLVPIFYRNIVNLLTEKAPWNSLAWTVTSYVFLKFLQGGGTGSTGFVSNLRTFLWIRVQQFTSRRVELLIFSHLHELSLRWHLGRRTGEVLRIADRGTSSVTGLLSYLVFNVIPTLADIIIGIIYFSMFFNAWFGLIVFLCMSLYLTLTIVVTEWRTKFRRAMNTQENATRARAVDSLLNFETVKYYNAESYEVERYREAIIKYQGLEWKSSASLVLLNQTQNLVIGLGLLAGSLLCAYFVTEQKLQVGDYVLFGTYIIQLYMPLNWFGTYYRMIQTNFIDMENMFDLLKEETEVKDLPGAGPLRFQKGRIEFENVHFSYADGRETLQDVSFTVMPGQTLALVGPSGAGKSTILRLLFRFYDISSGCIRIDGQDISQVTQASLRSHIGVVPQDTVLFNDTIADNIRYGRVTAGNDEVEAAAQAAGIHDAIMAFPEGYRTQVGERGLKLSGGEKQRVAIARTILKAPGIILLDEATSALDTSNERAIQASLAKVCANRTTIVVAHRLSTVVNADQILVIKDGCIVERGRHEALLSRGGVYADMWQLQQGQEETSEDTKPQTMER
row,Compound,inhibition
1,Fc1cc(F)cc(NC(=S)NCCCN2CCOCC2)c1,2%
2,COc1ccccc1C1(CC(=O)N2CCCCC2)CCOC(C(C)C)C1 (stereo not given),6%
3,CCCCC[C@H](O)/C=C/[C@@H]1[C@@H](C/C=C\CCCC(=O)O)[C@H]2CO[C@@H]1C2,-1%
4,CCC(=O)c1ccc(O)cc1,19%
5,Cn1c2[n+](c3ccc(Cl)cc3c1=O)Cc1ccccc1-2,10%

# System: not listed separately
# Assay: AML differentiation inducers, ER-HoxA9 marrow cells – cell-based, GFP/MAC1 double positive, flow cytometry, validation set, primary screen (AID 588685);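 further: compound exposure lasts four days before antibody staining and flow analysis; 0% = DMSO wells and 100% = 5 µM fulvestrant positive control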
# Conditions: hits give high values, normalized: vehicle 0, fulvestrant 100
row,Compound,differentiation response
1,N/C(=N/OS(=O)(=O)c1ccc([N+](=O)[O-])cc1)c1ccncc1,-8.96%
2,CCSc1nc(O)c(C2OC(=O)c3c2ccc(OC)c3OC)c(=O)n1CC (stereo not given),20%
3,COc1cc2ccc(=O)oc2c(O)c1OCC=C(C)C,7.09%
4,CC(=O)N1CC23C=CC(CC2CC12CCCCCC2)O3 (stereo not given),0%
5,CC(=O)c1cn(C)c(=O)[nH]c1=O,-8.8%
6,CC(=O)Oc1ccc(C2OC(=O)c3ccccc3N2C(C)=O)cc1 (stereo not given),-4.57%
7,O=C1c2ccccc2C(=O)C1c1ccccc1,-5.97%
8,O=c1[nH]cnc2c1ncn2[C@@H]1O[C@H](CO)[C@@H](O)[C@H]1O,-7.94%
9,Nc1ccc2[nH]ncc2c1,87.2% (active)
10,CCN(CC)CCN1C(=O)C(=O)/C(=C(/O)c2c(C)[nH]c(C(=O)OC)c2C)C1c1cccnc1 (stereo not given),-12%
11,Cc1ccc2c(c1)c1c(n2C)C(=O)CCC1,-8.96%
12,COc1ccc(N2C(=O)C3CCCN3C2=O)cc1 (stereo not given),2.4%
13,COc1cccc(OC2OC3COC(C)(C)OC3C(O)C2NC(C)=O)c1 (stereo not given),-11.9%
14,CC[N+](C)(C)Cc1ccccc1Br,-11.9%
15,C[C@H](NC(=O)Nc1ccccc1F)C(=O)O,-10.4%
16,COc1cc(NC(=O)N[C@@H](Cc2ccccc2)C(=O)O)cc(OC)c1,0.92%
17,CN(C)CCOc1ccccc1Cc1ccccc1,-1.05%
18,CCc1cn([C@H]2C[C@H](O)[C@@H](CO)O2)c(=O)[nH]c1=O,1.64%
19,COc1ccc(CCn2c(C)cc3c(c2=O)C(c2ccncc2)C(C#N)=C(N)O3)cc1OC (stereo not given),12%
20,CC(C)(C)C(=O)NC(=S)Nc1sc2c(c1C(N)=O)CCC2,-29.6%

row,Compound,differentiation response
1,Cc1cc(C(=O)NC(CC(C)C)C(=O)O)cc(C)c1[N+](=O)[O-] (stereo not given),-10.4%
2,CCS(=O)(=O)Nc1cc(OC)c(OC)cc1Cc1nccc2cc(OC)c(OC)cc12,-5.97%
3,CCn1c(O)c(/C=C2\C=Nc3ccccc32)sc1=O,-5.68%
4,O=C(C1CCCCC1)N1CC(=O)N2CCc3ccccc3C2C1 (stereo not given),29.5%
5,CCn1cc(C(=O)O)c(=O)c2cc(F)c(N3CCNCC3)cc21,10.8%
6,COc1cccc(N2CC34C=CC(O3)C(C(=O)O)C4C2=O)c1 (stereo not given),44%
7,CC(=O)NCCCC(=O)NC(CCC(=O)OCc1ccccc1)C(=O)OCc1ccccc1 (stereo not given),34.4%
8,Cn1cc(CN(CCO)Cc2cccs2)c(-c2cccc(Cl)c2)n1,-8.8%
9,COc1ccc(C(=O)NC(=O)NC2(C(Cl)(Cl)Cl)OCCO2)cc1,-2.03%
10,CC(=O)c1c(C)[nH]c(C(=O)OCc2ccccc2)c1C,-13.3%
11,C=CCN1C(=O)c2oc3ccccc3c(=O)c2C1c1ccc(O)c(OC)c1 (stereo not given),40.8%
12,CC(=O)CCc1oc2ccccc2c1-c1ccccc1,-1.05%
13,COc1cc(OC)c(C(=O)CCCN2CCCC2)c(OC)c1,-8.19%
14,CC(=O)OCC(=O)[C@@]1(OC(C)=O)[C@@H](C)C[C@H]2[C@@H]3C[C@H](F)C4=CC(=O)C=C[C@]4(C)[C@@]3(F)[C@@H](O)C[C@@]21C,4.2%
15,Cc1nnc(SCC(=O)N2CCCC(C(=O)c3ccc(Cl)cc3)C2)o1 (stereo not given),-13.6%
16,Fc1cc(F)cc(NC(=S)NCCCN2CCOCC2)c1,0.92%
17,COc1ccccc1C1(CC(=O)N2CCCCC2)CCOC(C(C)C)C1 (stereo not given),23.2%
18,CCCCC[C@H](O)/C=C/[C@@H]1[C@@H](C/C=C\CCCC(=O)O)[C@H]2CO[C@@H]1C2,-10.9%
19,CCC(=O)c1ccc(O)cc1,10%
20,Cn1c2[n+](c3ccc(Cl)cc3c1=O)Cc1ccccc1-2,20.6%
